# HP1b chromo inh = HTS for Inhibitors of HP1-beta Chromodomain Interactions with Methylated Histone Tails | Chromobox protein homolog 1 (Homo sapiens), P83916 | AlphaScreen HP1-beta / biotin-H3K9me3 peptide binding | Potency, µM (top dose mostly 114 µM), for inactives: top-dose activity change, negative = inhibition, hits mostly inhibitors | 390,000 compounds, 0.56% hits | AID 540317, 2011; further: nearly all actives have a fitted effect of over 70% in size
#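 AlphaScreen: HP1-beta (50 nM) preformed 30 min with biotin-H3(1-18)K9me3 peptide (50 nM) in PBS pH 7.4, 0.01% Tween-20. Compound added for 30 min at RT, then streptavidin donor/nickel chelate acceptor beads (10 ug/mL) for 30 min.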
# Sfp PPTase inh = qHTS Assay for Inhibitors of Bacillus subtilis Sfp phosphopantetheinyl transferase (PPTase); 310,000 compounds, 3.5% hits; Biochemical Sfp PPTase activity, qHTS; Potency, µM, without a hit: largest response in the series, negative = inhibition, usual class: inhibitors; 4'-phosphopantetheinyl transferase ffp (Bacillus subtilis), Q9F4F7; AID 1490, 2009;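 further: the enzyme is Sfp with the accession as filed and its product quenches rhodamine fluorescence; 0% = enzyme reaction without inhibitor and -100% = no enzyme wells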
#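 Fluorescence-quenching assay with 15 nM Sfp, 5 uM rhodamine-CoA and 12.5 uM BHQ-2-labelled ybbR peptide in pH 7.6 Hepes/MgCl2 buffer. Enzyme was pre-incubated with compound for 15 min at room temperature. Rate was taken from the 30-min fluorescence change (525/598 nm).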
# PLK1 PBD block = qHTS for Inhibitors of PLK1-PDB (polo-like kinase 1 - polo-box domain): Primary Screen | Serine/threonine-protein kinase PLK1 (Homo sapiens), P53350 | Plk1 PBD binding of FITC phosphopeptide, fluorescence polarization | Potency, µM, for inactives: max response, negative = inhibition, most hits filed as inhibitors | 360,000 compounds, 2.8% hits; further: series mostly up to about 57 µM; on the % scale 0 is the no-effect control and ±100 the full control effect; nearly all actives have a fitted effect of over 65% in size
# BAZ2B inh = qHTS Assay for Inhibitors of BAZ2B. Bromodomain adjacent to zinc finger domain protein 2B (Homo sapiens), Q9UIF8. AlphaScreen BAZ2B-H3K14Ac peptide displacement. Potency, µM (top dose mostly 114 µM), for inactives: at the top dose activity change, negative = inhibition, usual class: inhibitors. 360,000 compounds, 4.4% hits; further: on the % scale 0 is the no-effect control and ±100 the full control effect; nearly all actives have a fitted effect of over 60% in size
#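 AlphaScreen luminescence quantifies BAZ2B engagement of H3K14Ac peptide; the protein and biotinylated peptide are both at 50 nM final, buffer PBS pH 7.4 with 0.01% Tween-20, all steps at room temperature.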
# G9a block = qHTS Assay for Inhibitors of Histone Lysine Methyltransferase G9a; Histone-lysine N-methyltransferase EHMT2 (Homo sapiens), Q96KQ7; G9a H3K9 monomethylation, AlphaScreen, 2 h; Potency, µM (series often up to 102 µM), without a hit: at the top dose activity, negative = inhibition, actives largely listed as inhibitors; 350,000 compounds, 8.8% hits; AID 504332, 2011; further: on the % scale 0 is the no-effect control and ±100 the full control effect; nearly all actives have a fitted effect of over 75% in size
#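 Readings reflect AlphaScreen signal from monomethyl-H3K9 antibody detection. HMT at 20 nM; substrate b-H3K9 500 nM; cofactor SAM 20 uM; 2 h RT reaction; compounds tested as titrations in qHTS with 15 min preincubation.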
# JMJD2A Tudor = qHTS Assay for Inhibitors of JMJD2A-Tudor Domain; Lysine-specific demethylase 4A (Homo sapiens), O75164; AlphaScreen JMJD2A-Tudor / H3K4me3 peptide binding; Potency, µM (highest dose often 114 µM), without a hit: at the highest dose activity change, negative = inhibition, usual class: inhibitors; 390,000 compounds, 4.4% hits; further: on the % scale 0 is the no-effect control and ±100 the full control effect; nearly all actives have a fitted effect of over 50% in size
# Target sequence (O75164 whole entry, looked up, the tested form may be a part): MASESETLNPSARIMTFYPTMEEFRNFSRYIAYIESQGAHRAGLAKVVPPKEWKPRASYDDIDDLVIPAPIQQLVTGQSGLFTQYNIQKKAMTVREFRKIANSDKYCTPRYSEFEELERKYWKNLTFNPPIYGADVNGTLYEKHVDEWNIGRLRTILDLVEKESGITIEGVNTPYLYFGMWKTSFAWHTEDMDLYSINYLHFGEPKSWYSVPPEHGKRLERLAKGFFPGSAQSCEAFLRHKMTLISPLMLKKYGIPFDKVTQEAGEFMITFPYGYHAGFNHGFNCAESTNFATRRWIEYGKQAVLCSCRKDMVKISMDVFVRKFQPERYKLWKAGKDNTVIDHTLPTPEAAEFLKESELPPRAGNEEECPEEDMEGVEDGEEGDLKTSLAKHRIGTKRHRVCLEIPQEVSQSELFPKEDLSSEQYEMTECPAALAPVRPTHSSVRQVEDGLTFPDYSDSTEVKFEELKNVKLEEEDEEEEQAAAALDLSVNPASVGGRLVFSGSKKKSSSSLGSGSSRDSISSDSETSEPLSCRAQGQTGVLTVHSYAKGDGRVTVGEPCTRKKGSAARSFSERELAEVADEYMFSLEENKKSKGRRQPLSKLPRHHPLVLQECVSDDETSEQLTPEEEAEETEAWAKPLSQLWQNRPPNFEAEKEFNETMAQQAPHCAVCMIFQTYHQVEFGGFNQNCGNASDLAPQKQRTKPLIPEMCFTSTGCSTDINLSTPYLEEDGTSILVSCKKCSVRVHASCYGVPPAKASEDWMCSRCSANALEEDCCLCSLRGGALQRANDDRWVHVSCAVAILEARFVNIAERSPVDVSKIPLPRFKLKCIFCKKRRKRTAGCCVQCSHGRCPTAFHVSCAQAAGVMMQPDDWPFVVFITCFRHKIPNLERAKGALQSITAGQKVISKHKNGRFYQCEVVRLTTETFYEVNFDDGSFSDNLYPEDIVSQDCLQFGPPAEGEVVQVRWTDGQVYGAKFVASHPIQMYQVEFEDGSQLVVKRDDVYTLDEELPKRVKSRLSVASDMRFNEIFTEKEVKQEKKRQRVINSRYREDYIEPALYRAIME
# * hit, by the source's call; u = inconclusive; x = not tested or not shown; [ ] = dose if it differs, or a comment. An excerpt weighted towards active compounds, which were near 12% of everything screened. The call rests on the fitted dose curve; in most records, active means well fitted curve in the direction sought with a large enough effect; inconclusive means small, poorly fitted or top-dose-only effect, or another doubt; inactive means no such curve, though single readings can be large; an effect the other way counts as inactive or inconclusive. Potency means the concentration at half of the fitted maximal effect.
SMILES,HP1b chromo inh,Sfp PPTase inh,PLK1 PBD block,BAZ2B inh,G9a block,JMJD2A Tudor
CCOC(=O)c1c(C)[nH]c(C(=O)OC(C)C(=O)NC2CCCCC2C)c1C (centres undefined),16%,x,-3%,-4%,-24%[59 µM],-11%
O=[N+]([O-])c1cc([N+](=O)[O-])c(Oc2cccnc2Br)cc1NN1CCCCC1,u,2%,-14%,u,40µM*,u
O=C(Nc1cc([N+](=O)[O-])ccc1O)c1cccc([N+](=O)[O-])c1,44%,1%,-4%,-36%,-64%,-20%
COc1ccc(N2CCN(CC(=O)NC(=O)NCc3ccco3)CC2)cc1,5%,13%,0%,-7%,32µM*,u
CN1C(=O)CC(NNC(=O)c2ccccc2)C1=O (centres undefined),26%,-1%,-2%,-1%,x,0%
CC(C)Nc1cc(N2CCN(C3CCCCC3)CC2)c2noc3c2c1C(=O)c1ccccc1-3,u,x,x,13µM*,u,22µM*
COc1cc2ncc(C(=O)c3ccccc3)c(N3CCN(Cc4ccccc4)CC3)c2cc1OC,u,-16%,3%,u,35µM*,22µM*
CCCOc1ccc(NC(=O)C(=O)NCCCN2CCOCC2)cc1,42%,x,x,4%,-28%[59 µM],3%
COC(=O)NC(c1ccccc1)C(C#N)C(=O)OC (centres undefined),x,4%,x,x,x,x
CCc1ccc(NC(=O)Cn2c(=O)n(Cc3ccc(C)cc3)c(=O)c3cccnc32)cc1,17%,x,x,5%,3%[59 µM],-10%
N#CCCCN1C(=O)C(O)(CC(=O)c2ccc3c(c2)OCCO3)c2ccccc21 (centres undefined),17%,17%,-5%,8%,35µM*,-17%
CC(C)(C)S(=O)(=O)/C(C#N)=N/Nc1ccc(Cl)cc1,3%,23%,-15%,u,35µM*,u
COC(=O)c1cccnc1NC(=S)NNC(=O)c1ccncc1,39%,10µM*,1%,-4%,u,24%
O=C(Cc1cccc([N+](=O)[O-])c1)NCc1nc2cccnc2n1Cc1ccc(F)cc1,11%[57 µM],x,x,-3%,18%[59 µM],-9%
COCCSc1ccccc1C(=O)N1CCCC1,43%,-10%,-15%,0%,-27%[2.33 µM],-8%
Cc1cccc(-n2cc(CN3CCN(c4ccccn4)CC3)c(-c3cccc(F)c3)n2)c1,48%,2%,-4%,-20%,-3%,-9%
COc1ccc(Br)cc1CNC(=O)C1COc2ccccc2C1 (centres undefined),24%[57 µM],x,x,0%,13%[59 µM],6%
c1ccc(N2CCN(c3cnccn3)CC2)nc1,33%,4%,-23%,2%,u,2%
COc1cccc(CNc2ncnc3onc(-c4ccc(F)cc4)c23)c1,31%,x,x,3%[57.1 µM],1%[59 µM],-13%
COc1ccc(S(=O)(=O)NCC(c2ccc(C)cc2)N2CCN(C)CC2)cc1 (centres undefined),5%,x,-16%,-4%,u,-21%
Cc1ccc(S(=O)(=O)N(Cc2cc3ccc(C)cc3[nH]c2=O)c2ccccc2)cc1,-9%,12%,34µM*,-1%,2%,-8%[11.4 µM]
CCCCOC(=O)c1ccc(NC(=O)c2cc(-c3ccccc3)on2)cc1,52%,x,x,-13%,1%[59 µM],-1%
CC(=O)Nc1ccc(S(=O)(=O)NCCSc2ccccn2)cc1,63%,6%,-3%,-4%,2.5µM*,u
CCOC(CNC(=O)c1ccc(N2CCc3ccccc32)c([N+](=O)[O-])c1)OCC,28µM*,3%,-9%,40µM*,11µM*,56µM*
CCn1c(SCC(=O)NC2CCCCC2)nnc1-c1cccnc1,9%,13%,0%,-2%,17%,-9%
SMILES,HP1b chromo inh,Sfp PPTase inh,PLK1 PBD block,BAZ2B inh,G9a block,JMJD2A Tudor
CCOC(=O)N1CCN(C2=C(NS(=O)(=O)c3ccc(Br)cc3)C(=O)c3ccccc3C2=O)CC1,x,x,-18%,x,x,x
CC(C)OCCCN1C(=O)c2[nH]nc(-c3ccccc3O)c2C1c1ccccc1F (centres undefined),29%,x,x,-22%,-6%[59 µM],-32%
COc1ccc(-c2nc(N)n[nH]2)cc1OC,20%,1%,-2%,u,1%[12.7 µM],-8%
COC(=O)N/N=C/c1sc(N2CCCCC2)nc1-c1cccs1,16%,22µM*,0%,u,50µM*,u
Cc1ccc(C2C(C(=O)O)c3ccccc3C(=O)N2C)c(C)c1 (centres undefined),4%,2%,-1%,-1%,1%,-3%
Cc1nc2ccc(C(=O)N3CCN(c4ccccc4)CC3)cn2c1N(C)C(=O)CCc1ccccc1,x,x,-4%,x,x,x
CC(C)CCC(CC(C)O)c1n[nH]c(=S)n1-c1ccccc1 (centres undefined),8%,-23%,-2%,10%,6.3µM*,8.9µM*
O=C(NC1CCCCC1)C(c1cccs1)N(CCCN1CCOCC1)C(=O)c1ccc(-c2ccccc2)[nH]1 (centres undefined),u,u,-26%,50µM*,x,u
CCCN(C(=O)c1nn(-c2ccc(C)cc2)c(=O)c2c1c1ccccc1n2C)c1ccccc1C,u,x,x,x,-25%[59 µM],-12%
CN/C=C1\C(=O)C(C)(C)Oc2ccc3ccc(=O)oc3c21,0%,18%,-4%,-10%,1%[59 µM],-30%
O=C(O)CCNc1ccc2c(c1)OCCO2,1%,50µM*,-7%,-9%,u,45µM*
COc1ccc(NC(=O)CN2C(=O)CSC(C)C2=O)cc1 (centres undefined),-15%,23%,21µM*,-19%,-2%,u
COc1cccc(C(=O)/C=C2\Sc3ccccc3N2C)c1,163%,-11%,-12%,57%,54%,82%
O=C1C=C(Nc2ccccc2)c2ccccc2C1=O,u,2%,-16%,u,40µM*,-31%
